CHT PAM: allosteric activators of human choline transporter CHT; Q9GZV3; CHT-expressing cells, membrane potential dye, choline EC20; active compounds read high; LV-AA mutant CHT in HEK293 cells; B-score at 10 µM; actives 0.49% (n = 310,000); AID 488977;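 active = initial fluorescence not abnormally high and integrated response B-score, plate-corrected, over 3 SD above library mean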
Target sequence (Q9GZV3 whole entry, looked up): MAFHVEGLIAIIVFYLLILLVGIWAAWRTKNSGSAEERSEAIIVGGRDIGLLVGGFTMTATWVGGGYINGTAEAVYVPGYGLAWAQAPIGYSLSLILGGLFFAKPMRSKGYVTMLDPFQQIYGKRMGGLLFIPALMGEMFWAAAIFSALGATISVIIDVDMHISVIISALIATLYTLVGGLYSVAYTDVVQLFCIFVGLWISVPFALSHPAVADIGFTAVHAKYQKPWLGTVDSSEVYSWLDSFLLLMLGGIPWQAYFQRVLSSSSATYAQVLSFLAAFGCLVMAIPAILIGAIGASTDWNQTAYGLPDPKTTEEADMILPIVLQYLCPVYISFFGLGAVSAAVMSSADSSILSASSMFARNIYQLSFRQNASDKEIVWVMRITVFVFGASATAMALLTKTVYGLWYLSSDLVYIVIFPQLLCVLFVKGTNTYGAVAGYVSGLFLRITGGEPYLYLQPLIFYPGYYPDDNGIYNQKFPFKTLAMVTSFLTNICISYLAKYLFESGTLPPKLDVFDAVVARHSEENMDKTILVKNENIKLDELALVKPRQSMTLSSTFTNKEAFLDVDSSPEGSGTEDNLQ
CHT inh: inhibits the human high affinity choline transporter; AID 488975; CHT-expressing cells, membrane potential dye, choline response; active compounds read low; Q9GZV3; B-score at 10 µM; actives 0.86% (n = 310,000);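 active = B-score over 3 SD under the library average, and starting fluorescence ratio not unusually high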;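 also: choline stimulus applied at its EC90 after an EC20 pre-addition; B-score computed on integrated fluorescence ratio after choline addition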
ANO1 block: mouse TMEM16A channel inhibition, primary screen; Q8BHY3; HEK293 TMEM16A/YFP iodide influx fluorescence, ionomycin; normalized B-score (activity score, 25-100; higher = stronger inhibition) at 10 µM; actives 1.2% (n = 310,000); AID 588511;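 active = ratio plate-corrected score three or more library SD toward inhibition, starting fluorescence score within five deviations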;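 also: score derived from kinetic fluorescence span divided by baseline fluorescence per well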
ANO1 activ: activates or potentiates the mouse TMEM16A chloride channel. HEK293 TMEM16A/YFP-H148Q/I152L, iodide quench fluorescence; active compounds read low. Q8BHY3. actives 0.3% (n = 340,000). B-score at 10 µM. AID 623877;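 active = fluorescence-ratio B-score plate-corrected deviation score at least 3 library SD below zero, with starting fluorescence score within 5 deviations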;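 also: channel opened by trigger with iodide after compound preincubation; score built on the fluorescence ratio of max minus min over baseline; more negative score means more quench and so TMEM16A activation or potentiation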
CHT inh conf: confirmation of human choline transporter CHT inhibitors. AID 493221. CHT-expressing cells, choline membrane potential dye; LV-to-AA substituted CHT, HEK293 cells. actives 70% (n = 2,400). CHT activity remaining % of control (active compounds read low), % at 10 µM. shares compounds with CHT inh;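 active = choline transporter activity left, mean of duplicates at 10 µM, below buffer-only control mean minus 3 SD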;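 also: depolarization triggered by choline at its EC90 following an EC20 pre-addition; 0% = hemicholinium-3 full block and 100% = buffer-only control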
HEK293 MPD ctr: activity in parental HEK293 cells lacking CHT; shares compounds with CHT inh; membrane potential dye, choline response; active = decrease or increase beyond buffer ±3SD; membrane potential ratio readout (active if shifted either direction beyond buffer ±3SD; no single direction) at 10 µM; actives 4% (n = 2,400); AID 493222;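 also: parental cells lack the transporter so any hit is non-specific; ratio is peak minus trough fluorescence over baseline after EC90 choline challenge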
Active calls of the source: *; i = inactive; nt = no result shown. Compounds with a hit are over-represented: about 2.3% of the library has one in this group of screens.

SMILES	CHT PAM	CHT inh	ANO1 block	ANO1 activ	CHT inh conf	HEK293 MPD ctr
CN(CC(=O)N1CCN(Cc2ccccc2)CC1)C(=O)Cc1ccc(Cl)c(Cl)c1	nt	nt	nt	i	nt	nt
O=C(NC1CCSc2ccccc21)c1ccc([N+](=O)[O-])cc1 (configuration not stated)	i	i	i	i	nt	nt
CCCn1c2ccccc2c2cnn(CC(=O)NCCCN3CCCCC3)c(=O)c21	i	-9.33*	i	i	21.1%*	i
CC(C)COCC(CN(Cc1ccccc1)c1ccccc1)N1CCCC1 (configuration not stated)	i	-5.19*	i	i	i	i
O=S(=O)(c1ccc2ccccc2c1)N1CCN=C1SCc1cccnc1	i	-5.01*	i	i	i	i
CN1CCN(c2oc(Cc3cccc4ccccc34)nc2C#N)CC1	i	-6.99*	i	i	62.3%*	i
COc1ccc(C(=O)c2cc([N+](=O)[O-])ccc2N2CCN(C)CC2)cc1	i	-6.89*	i	i	43.6%*	4.7*
Nn1c(-c2ccccc2)nc2cc(Cl)ccc2c1=O	i	-7.24*	i	i	i	i
Cn1c(NC(=O)CCC2CCCCC2)cc(=O)n(C)c1=O	i	-6.42*	i	i	i	i
Cc1ccc(-c2csc(Nc3ccccn3)n2)cc1	i	i	i	i	nt	nt
CC1CCN(S(=O)(=O)c2ccc3c(c2)N(C)C(=O)CC(=O)N3C)CC1	i	i	i	i	nt	nt
O=[N+]([O-])c1cc([N+](=O)[O-])c2cccnc2c1Oc1ccccc1O	i	-6.96*	i	i	45.1%*	i
COc1ccc(OCC(=O)NC(=S)Nc2ccccc2F)cc1	i	-5.23*	i	i	59.5%*	i
CCCN(CCC)Cc1c(C(=O)N/N=C/C(C)=C\c2ccco2)nnn1-c1nonc1N	i	-5.26*	i	i	60.3%*	i
O=C(Oc1ccc(C(=S)N2CCOCC2)cc1)c1ccccc1F	i	i	i	i	nt	nt
C/C=C(\C)CN1CCC(Oc2cccc(C(=O)NCc3ccccn3)c2)CC1	i	-9.07*	i	i	21.1%*	i
N#Cc1cccc(NC(=O)COC(=O)c2cc(S(=O)(=O)Nc3ccccc3Cl)ccc2O)c1	nt	nt	nt	i	nt	nt
CCc1ccc(CN2CCCC(C(=O)Nc3ccccc3-c3ccc(OC)cc3)C2)o1 (configuration not stated)	i	i	i	i	nt	nt
O=C(CN1C(=O)C2CC=CCC2C1=O)Nc1nnc(C2CC2)s1 (configuration not stated)	nt	nt	nt	i	nt	nt
CN(C)CCCn1c(=S)[nH]c2ccccc2c1=O	i	i	i	i	nt	nt
O=C(NCCCN1CCOCC1)c1ccc2c(=O)n(-c3ccc(F)c(Cl)c3)c(=S)[nH]c2c1	i	-10.5*	i	i	21.2%*	i
O=C(N/N=C/c1cccc(Oc2ccccc2)c1)c1cccc(O)c1	i	-5.26*	i	i	66.5%*	i
CC(NC(=O)c1cccc(OC2CCN(C(=O)C3CC3)CC2)c1)c1ccc(F)cc1 (configuration not stated)	i	-6.28*	i	i	37.6%*	i
CCOC(=O)c1ccccc1N/C=C/C(=O)c1cccs1	i	-8.51*	i	i	41.5%*	i
O=C(COc1ccccc1)Nc1ccccc1F	i	i	i	i	nt	nt
SMILES	CHT PAM	CHT inh	ANO1 block	ANO1 activ	CHT inh conf	HEK293 MPD ctr
CN1CCN(c2ccc([N+](=O)[O-])cc2C(=O)N2CCOCC2)CC1	i	i	i	i	nt	nt
CCCCN(CCCC)CCNC(=O)c1cn(CC)c2ccc(S(=O)(=O)N(C)C3CCCCC3)cc2c1=O	i	-7.07*	i	i	19.7%*	i
COC(=O)C1=C(C)N(Cc2ccccc2)C(=O)N[C@H]1c1ccc(Br)cc1	i	i	i	i	nt	nt
Oc1cccc(-n2nnnc2SCc2ccccc2F)c1	i	-6.28*	i	i	56.8%*	i
O=C(c1cnn2c(C(F)(F)F)cc(-c3cccs3)nc12)N1CCN(Cc2ccccc2)CC1	i	-5.5*	i	i	56.5%*	i
COc1ccc(CNC(=O)CN(C(=O)Cn2nnc(-c3ccccc3F)n2)c2ccc(C)cc2)cc1	i	-5.2*	i	i	i	i
CC(=O)n1cc(Nc2ccc([N+](=O)[O-])cc2)c2ccccc21	i	i	i	i	nt	nt
O=C(NCc1ccccc1)c1sc(=S)n2c1[nH]c(=O)c1ccccc12	i	-6.69*	i	i	63.4%*	i
COc1ccc(C(=O)NCc2ccon2)cc1OC1CCN(C(C)C)CC1	i	-7.3*	i	i	34.0%*	i
COc1ccc(/C=C2\COc3ccccc3C2=O)cc1OC	i	i	i	i	nt	nt
COc1cc2c(cc1OC)C(c1cccs1)N(C(=O)c1cccnc1)CC2 (configuration not stated)	i	-5.74*	i	i	i	i
COc1cc2c(cc1OC)C(NNC(=O)c1ccc(Br)o1)=NC(C)(C)C2	i	i	i	i	nt	nt
CN(C1CCCCC1)S(=O)(=O)c1ccc2c(c1)c(=O)c(C(=O)NCCCN1CCCC1)cn2C	i	i	i	i	nt	nt
Cc1cccc(NS(=O)(=O)c2cccc(C(=O)NCC(c3ccco3)N3CCCCC3)c2)c1 (configuration not stated)	i	-6.65*	i	i	13.8%*	i
CCN(Cc1ccccc1)C(=O)c1cc(COc2c(F)cccc2F)on1	i	i	i	i	nt	nt
O=C(CS(=O)c1ccc(C(F)(F)F)cc1[N+](=O)[O-])Oc1ccccc1 (configuration not stated)	i	-4.98*	i	i	-5.7%*	i
CCOCCCn1c(=S)[nH]c2cc(C(=O)NC3CCCCC3C)ccc2c1=O (configuration not stated)	i	i	i	i	nt	nt
CCOC(=O)C1C(=O)NC(c2ccccc2)=NC1c1cccc(Br)c1 (configuration not stated)	i	i	i	i	nt	nt
Cc1nc(N)sc1-c1csc(Nc2cccc(O)c2)n1	i	i	i	i	nt	nt

Screening data from PubChem.
